Drawing on PubChem BioAssay (EPA / NIEHS), this text covers outcome and AC50 for 29 molecules.

Records with an inconclusive call do not appear. Active and inactive are the calls of the source. Rule for the calls, unless noted: active = hit-call score of the fitted dose curve at least 0.9, where 1 is the maximum; inactive = score below 0.9.

Experiment [1] is described as follows: ACEA_ER_80hr: ACEA Biosciences xCELLigence Real-Time Cell Analysis on Estrogen Receptor Agonism for Proliferation (AID 2282667; active = hit-call score of the fitted dose curve at least 0.9, where 1 is the maximum). The following applies: T47D proliferation, impedance (xCELLigence), 80 h. In a few lines:
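Real-time electrical impedance tracked growth of the human breast line T47D, with the 80 h post-dosing value used. Dosing spanned eight 1:4 steps down from a 100 uM final top concentration, run in duplicate.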

Experiment [2] can be described thus: APR_HepG2_NuclearSize_1hr: Apredica 1-hour HepG2 Assay for Nuclear Size (AID 2282670). Conditions: high-content imaging, actives raise or lower the signal. In short, it runs like this: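 Nuclear size measured by high-content imaging of Hoechst 33342 nuclear stain after formaldehyde fixation; human HepG2 line exposed 1 hr to compounds at 0.39–200 uM in 0.5% DMSO, with bidirectional curve fitting relative to DMSO.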

Experiment [3] in a line: APR_HepG2_MitoticArrest_1hr: Apredica 1-hour HepG2 Assay for Mitotic Arrest (AID 2282672). Conditions: high-content imaging, actives raise or lower the signal. In a few lines: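 Ten-point concentration series (0.39 to 200 uM, duplicates, 0.5% v/v DMSO) applied to human HepG2 liver cells for 1 hr. High-content imaging of phospho-histone H3 and Hoechst-stained nuclei after fixation and permeabilization; DMSO-normalised bidirectional fit.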

Experiment [4] in a line: APR_HepG2_P-H2AX_1hr: Apredica 1-hour HepG2 Assay for H2AX Phosphorylation (AID 2282673). Conditions: high-content imaging, actives raise or lower the signal. In short, it runs like this:
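Phospho-H2A.x immunofluorescence (1:200, FITC secondary) plus Hoechst nuclear stain, quantified by high-content imaging in HepG2 after 1 hr compound exposure. Ten concentrations, 0.39 to 200 uM, in duplicate with 0.5% DMSO; fit both directions against DMSO.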

Experiment [5] is described as follows: APR_HepG2_MitoMass_1hr: Apredica 1-hour HepG2 Assay for Mitochondrial Mass (AID 2282674). Conditions: high-content imaging, actives raise or lower the signal. In a few lines:
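Mitochondrial mass is taken from MitoTracker Red CMXRos (250 nM, 30 min, pre-fixation) fluorescence imaged at 20x in HepG2 cells. Exposure lasted 1 hr across ten concentrations, 0.39 to 200 uM, 0.5% DMSO; DMSO baseline, bidirectional fitting.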

A short description of experiment [6]: APR_HepG2_MitoMembPot_1hr: Apredica 1-hour HepG2 Assay for Mitochondrial Membrane Potential (AID 2282675). Conditions: imaging, actives raise or lower the signal. In a few lines:
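Mitochondrial membrane potential read as MitoTracker Red CMXRos intensity by automated imaging of fixed HepG2 cells. Dye at 250 nM for 30 min pre-fixation; compounds 0.39 to 200 uM for 1 hour, duplicate wells, 0.5% DMSO.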

Experiment [7] in a line: APR_HepG2_CellLoss_1hr: Apredica 1-hour HepG2 Assay for Cell Loss (AID 2282668).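 Note: curves fitted both ways against DMSO so gain or loss of cells counts.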 Conditions: high-content imaging. In short, it runs like this:
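Cell number comes from high-content imaging of Hoechst-labelled nuclei in fixed HepG2 cells. Cells were exposed for 1 h to ten concentrations from 0.39 to 200 uM in 0.5% DMSO. Gain or loss was fitted against DMSO controls.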

Experiment [8] can be described thus: APR_HepG2_MicrotubuleCSK_1hr: Apredica 1-hour HepG2 Assay for Microtubule CSK Stabilty (AID 2282669). Conditions: HepG2 microtubule cytoskeleton imaging, actives raise or lower the signal. In a few lines: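 Alpha-tubulin immunofluorescence, imaged by automated high-content microscopy with Hoechst nuclear segmentation, measured cytoskeletal change after 1 h dosing of HepG2 at 0.39–200 uM in 0.5% DMSO. Activity fitted in both directions relative to DMSO.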

The nature of experiment [9]: APR_HepG2_p53Act_1hr: Apredica 1-hour HepG2 Assay for p53 Activation (AID 2282671). The following applies: high-content imaging, actives raise or lower the signal. In short, it runs like this: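 After 1 h exposure (0.39–200 uM, 0.5% DMSO final, duplicates), fixed HepG2 cells were labelled with anti-p53 antibody plus Hoechst nuclear stain. Fluorescence quantified by automated 20x imaging; changes fitted in both directions against DMSO.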

For the molecule `O=C(NC(=O)c1c(F)cccc1F)Nc1ccc(OC(F)(F)C(F)OC(F)(F)F)c(Cl)c1` (configuration not stated), the molecule was called inactive in [1], in [2], in experiment [3], in experiment [4] and in experiment [5].
For the molecule `CCOC1Oc2ccc(OS(C)(=O)=O)cc2C1(C)C` (configuration not stated), the molecule was classed as inactive in experiment [1], in [2], in experiment [3], in [4] and in experiment [5].
In the case of `CC(C)(C)C(O)C(Oc1ccc(Cl)cc1)n1cncn1` (configuration not stated), the result in [2], in experiment [4] and in experiment [5] was inactive.
With `CCC(C)(C)C(=O)OC1=C(c2ccc(Cl)cc2Cl)C(=O)OC12CCCCC2`, the molecule was classed as inactive in [2], in experiment [4], in experiment [5] and in experiment [6].
`O=C1c2ccccc2C(=O)N1SC(Cl)(Cl)Cl`: the outcome in experiment [2], in experiment [3], in experiment [4], in experiment [5] and in experiment [6] was inactive.
Take `COP(=S)(OC)Oc1ccc(SC)c(C)c1`: the call in [2], in [4] and in [5] was inactive.
As for `CCS(=O)(=O)c1cccnc1S(=O)(=O)NC(=O)Nc1nc(OC)cc(OC)n1`, the outcome in [2], in experiment [4] and in experiment [5] was inactive.
With `CNC(=O)Oc1cccc(N=CN(C)C)c1`, the call in experiment [7], in experiment [8], in [2], in experiment [4] and in experiment [5] was inactive.
Consider `Cc1cc(C)nc(NC(=O)NS(=O)(=O)c2ccccc2C(=O)OC2COC2)n1`, for which the result in experiment [8], in experiment [2], in experiment [4], in experiment [5] and in experiment [6] was inactive.
`COP(=S)(OC)Oc1ccc([N+](=O)[O-])cc1`: the molecule was classed as inactive in [7], in [2], in experiment [4] and in [5].
For the molecule `COC(=O)c1ccccc1S(=O)(=O)NC(=O)Nc1nc(C)nc(OC)n1`, the molecule was called inactive in experiment [2], in experiment [4] and in experiment [5].
Consider `C[C@H]1[C@H](c2ccc(Cl)cc2)SC(=O)N1C(=O)NC1CCCCC1`, for which the outcome in experiment [2], in [4] and in experiment [5] was inactive.
For the molecule `O=C(O)CCCOc1ccc(Cl)cc1Cl`, the molecule was classed as inactive in experiment [8], in experiment [2], in experiment [4] and in experiment [5].
Regarding `CC1(c2ccc(Oc3ccccc3)cc2)OC(=O)N(Nc2ccccc2)C1=O` (configuration not stated), the call in experiment [2], in experiment [4] and in experiment [5] was inactive.
Regarding `CC(C)N(C(=O)COc1nnc(C(F)(F)F)s1)c1ccc(F)cc1`, the molecule was called inactive in experiment [2], in [4], in experiment [5] and in experiment [6].
Take `O=C(O)COc1ccc(Cl)cc1Cl`: the result in [2], in [4] and in experiment [5] was inactive.
Consider `[2H]C1([2H])[n+]2ccccc2-c2cccc[n+]2C1([2H])[2H]`, for which the result in [8], in experiment [2], in [9], in experiment [3], in experiment [4] and in [5] was inactive.
`O=S(=O)(O)C(F)(F)C(F)(F)C(F)(F)C(F)(F)C(F)(F)C(F)(F)C(F)(F)C(F)(F)F`: the molecule was classed as inactive in experiment [7], in [2], in experiment [4], in [5] and in [6].
Turning to `COc1cc(OC)nc(NC(=O)NS(=O)(=O)c2cc(NC=O)ccc2C(=O)N(C)C)n1`, the result in [7], in [2], in experiment [4] and in [5] was inactive.
As to `O=C(Nc1ccccc1)Nc1cnns1`, the molecule was classed as inactive in [2], in experiment [4] and in [5].
Take `CNC(=O)Oc1ccccc1OC(C)C`: the molecule was called inactive in experiment [2], in experiment [4], in experiment [5] and in experiment [6].
As to `OCCOc1ccccc1`, the outcome in experiment [7], in [2], in experiment [4] and in experiment [5] was inactive.
As to `CCC(C)(NC(=O)c1cc(Cl)c(C)c(Cl)c1)C(=O)CCl` (configuration not stated), the molecule was called inactive in experiment [2], in [3], in experiment [4] and in experiment [5].
For the molecule `CN1CSC(=S)N(C)C1`, the molecule was called inactive in experiment [2], in [4] and in [5].
As to `CCN(CC)C(=O)SCc1ccc(Cl)cc1`, the result in experiment [7], in [2], in experiment [4] and in [5] was inactive.
On to `CCOCN(C(=O)CCl)c1c(C)cccc1CC`, for which the call in experiment [2], in experiment [3], in experiment [4], in experiment [5] and in experiment [6] was inactive.
Turning to `ClC1C(Cl)C(Cl)C(Cl)C(Cl)C1Cl` (configuration not stated), the molecule was classed as inactive in experiment [2], in experiment [3], in [4] and in [5].
On to `CC[C@H](C)[C@H]1O[C@]2(C=C[C@@H]1C)C[C@@H]1C[C@@H](C/C=C(\C)[C@@H](O[C@H]3C[C@H](OC)[C@@H](O[C@H]4C[C@H](OC)[C@@H](O)[C@H](C)O4)[C@H](C)O3)[C@@H](C)/C=C/C=C3\CO[C@@H]4[C@H](O)C(C)=C[C@@H](C(=O)O1)[C@]34O)O2` (tested in a mixture with another compound), for which the molecule was classed as inactive in experiment [8] and in experiment [2]. In addition, the AC50 is 22.5 µM (active) in [4] and 26.8 µM (active) in experiment [5].
Regarding `CC1(C)C(C=C(Cl)Cl)C1C(=O)OC(C#N)c1ccc(F)c(Oc2ccccc2)c1` (configuration not stated), the outcome in [8], in [2], in experiment [4], in experiment [5] and in experiment [6] was inactive.
